# Values joined by “and” are separate entries in the source; they are usually repeats but may differ in a detail not shown here. Equal entries are not always repeated. Records with an inconclusive call do not appear. Active and inactive are the calls of the source. Unless noted, calls follow the shape of the dose curve; as a rule, active = well fitted curve in the direction sought with a large enough effect; inconclusive = small, poorly fitted or top-dose-only effect, or another doubt; inactive = no such curve, though single readings can be large; an effect the other way counts as inactive or inconclusive.
# Experiments:
# [1] = qHTS assay for small molecule antagonists of peroxisome proliferator-activated receptor delta signaling (AID 588535); settings: HEK293T PPARd-UAS-bla, beta-lactamase FRET ratio, 18 h; 460 nm channel;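 also: cells co-treated with a PPAR-delta agonist as stimulator during compound exposure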
# Method in brief: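 Beta-lactamase reporter read-out (405 nm excitation, 460/530 nm emission) after CCF4 loading for 2 hrs at RT. HEK293T PPAR-delta-UAS-bla cells, 2% charcoal/dextran FBS, compounds for 18 hrs at 37 C. Hill fit gave IC50 and efficacy.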
# [2] = biological target: Vitamin D3 receptor (Homo sapiens) (UniProt P11473); assay: qHTS assay for small molecule antagonists of vitamin D receptor signaling (AID 588541; calls by dose curve;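 also: receptor activated by calcitriol during compound treatment; % is scaled to controls: 0 for no effect and ±100 for the full control effect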); settings: HEK293T VDR-UAS-bla, beta-lactamase ratio, antagonist mode; series mostly up to 76.7 µM
# Sequence of Vitamin D3 receptor (Homo sapiens) (P11473 whole entry, looked up): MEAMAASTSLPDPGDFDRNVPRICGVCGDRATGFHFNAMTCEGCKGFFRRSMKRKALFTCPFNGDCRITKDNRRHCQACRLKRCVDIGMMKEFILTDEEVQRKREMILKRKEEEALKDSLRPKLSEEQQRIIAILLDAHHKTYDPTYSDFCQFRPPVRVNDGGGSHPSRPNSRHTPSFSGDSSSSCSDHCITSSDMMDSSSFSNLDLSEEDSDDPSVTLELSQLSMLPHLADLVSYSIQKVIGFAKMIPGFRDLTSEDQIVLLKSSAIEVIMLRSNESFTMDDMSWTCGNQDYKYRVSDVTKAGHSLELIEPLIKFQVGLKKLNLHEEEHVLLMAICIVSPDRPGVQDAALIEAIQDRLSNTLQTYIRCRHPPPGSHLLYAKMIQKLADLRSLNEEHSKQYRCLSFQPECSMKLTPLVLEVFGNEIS
# Method in brief: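 VDR-UAS-bla HEK293T cells in 2% charcoal-stripped FBS were stimulated with 1-alpha,25-dihydroxyvitamin D3 (3 nM final) plus compound for 16 h at 37 C. The beta-lactamase CCF4 readout was normalized to 50 nM agonist and DMSO, and Hill fits gave IC50.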
# [3] = biological target: Vitamin D3 receptor (Homo sapiens) (UniProt P11473); assay: qHTS assay for small molecule agonists of vitamin D receptor signaling (AID 588543; calls by dose curve;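 also: 0% = DMSO basal and 100% = reference agonist control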); settings: HEK293T VDR-UAS-bla, beta-lactamase ratio, 16 h; series mostly up to 76.8 µM
# Method in brief: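 Reporter cells (HEK293T, VDR-UAS-bla) were seeded in medium with 2% charcoal-stripped serum and incubated 5 h, then compounds in concentration series were added for 16 h at 37 °C. Stimulation was scaled between DMSO basal and 50 nM 1α,25-dihydroxyvitamin D3.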
# [4] = qHTS assay for small molecule agonists of retinoid X receptor alpha signaling (AID 588544; calls by dose curve;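 as to activation: 0% = DMSO basal wells and 100% = reference agonist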); settings: HEK293T RXRa-UAS-bla, beta-lactamase reporter, 18 h; 530 nm emission
# [5] = biological target: Retinoic acid receptor RXR-alpha (Homo sapiens) (UniProt P19793); assay: as above; settings: HEK293T RXRa-UAS-bla, beta-lactamase reporter, 18 h; series mostly up to 76.7 µM
# Sequence of Retinoic acid receptor RXR-alpha (Homo sapiens) (P19793 whole entry, looked up): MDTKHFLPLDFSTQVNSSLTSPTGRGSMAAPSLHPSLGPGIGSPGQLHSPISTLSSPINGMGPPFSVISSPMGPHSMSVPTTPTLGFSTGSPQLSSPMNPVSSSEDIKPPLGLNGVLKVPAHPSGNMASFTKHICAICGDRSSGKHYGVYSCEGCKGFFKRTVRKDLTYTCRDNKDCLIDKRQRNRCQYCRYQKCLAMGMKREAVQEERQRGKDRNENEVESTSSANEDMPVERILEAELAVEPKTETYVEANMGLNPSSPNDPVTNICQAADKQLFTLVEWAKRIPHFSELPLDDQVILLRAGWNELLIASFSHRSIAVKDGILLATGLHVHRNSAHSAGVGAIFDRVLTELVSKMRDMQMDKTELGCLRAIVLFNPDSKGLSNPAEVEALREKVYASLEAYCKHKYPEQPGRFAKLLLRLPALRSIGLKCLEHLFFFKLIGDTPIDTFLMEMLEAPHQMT
# [6] = biological target: Thyroid hormone receptor beta (Homo sapiens) (UniProt P10828); assay: qHTS assay for small molecule agonists of thyroid hormone receptor beta signaling (AID 588545; calls by dose curve); settings: TR-UAS-bla GripTite HEK 293, beta-lactamase ratio, agonist mode, 18 h; series mostly up to 76.7 µM
# Sequence of Thyroid hormone receptor beta (Homo sapiens) (P10828 whole entry, looked up): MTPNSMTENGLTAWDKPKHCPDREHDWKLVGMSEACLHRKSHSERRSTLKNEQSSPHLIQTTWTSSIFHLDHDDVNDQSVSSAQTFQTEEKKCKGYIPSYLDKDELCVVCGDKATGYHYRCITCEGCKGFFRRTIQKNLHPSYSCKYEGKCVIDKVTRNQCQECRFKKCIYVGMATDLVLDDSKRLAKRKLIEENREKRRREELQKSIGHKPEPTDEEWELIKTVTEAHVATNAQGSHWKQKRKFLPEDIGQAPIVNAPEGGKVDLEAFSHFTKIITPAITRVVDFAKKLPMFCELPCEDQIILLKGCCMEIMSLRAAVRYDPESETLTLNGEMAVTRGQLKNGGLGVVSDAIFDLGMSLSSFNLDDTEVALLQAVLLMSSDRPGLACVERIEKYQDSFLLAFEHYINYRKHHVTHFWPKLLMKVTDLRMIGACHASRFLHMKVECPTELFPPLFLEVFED
# Method in brief: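 In this cell-based screen, titrated compounds act on HEK 293 cells held in medium with 2% charcoal/dextran FBS, NEAA and pyruvate for 18 hrs at 37 C. Responses are expressed relative to T3 (10 nM) as 100% and basal DMSO as 0%.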
# [7] = qHTS assay for small molecule antagonists of retinoid X receptor alpha signaling (AID 588546; active = well fitted inhibition curve with a large enough effect in the signal ratio, with a control signal flat, not every such curve was filed as active; the % refers to the signal ratio;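 also: cells stimulated with 9-cis-retinoic acid as agonist; % is scaled to controls: 0 for no effect and ±100 for the full control effect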); settings: HEK293T RXRa-UAS-bla, beta-lactamase ratio, antagonist mode; measured here: W530 green channel, cytotoxicity proxy
# Method in brief: (§1)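 Beta-lactamase reporter inhibition, read as CCF4 fluorescence ratio (ex 405, em 460/530 nm) after 2 h at RT. HEK293T UAS-bla cells, 2500/well, were stimulated with 9-cis-RA at 500 or 100 nM final alongside test compound for 18 h at 37 C.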
# [8] = biological target: Retinoic acid receptor RXR-alpha (Homo sapiens) (UniProt P19793); assay: as above; settings: HEK293T RXRa-UAS-bla, beta-lactamase ratio, antagonist mode
# Method in brief: as §1
# [9] = qHTS assay for small molecule agonists of the antioxidant response element (ARE) signaling pathway (AID 651741; active = well fitted activation curve with a large enough effect in the signal ratio; the % refers to the signal ratio; also: % of control where 0% means no effect); settings: HepG2 ARE-bla reporter, beta-lactamase FRET ratio, 16 h; series mostly up to 96 µM
# Method in brief: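 HepG2 ARE-bla reporter cells, 2,000/well; 5 h settle at 37 C/5% CO2; compound pin transfer (23 nL, DMSO); 16 h at 37 C; LiveBLAzer B/G FRET substrate, 2 h RT; fluorescence intensity read.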
# [10] = qHTS assay for environmental chemicals that activate the Aryl hydrocarbon Receptor (AhR) signaling pathway (AID 651777); settings: 1A2-DRE human hepatoma cells, luciferase, 24 h; activation: stronger effect = higher value; also: % of control where 0% means no effect; nearly all actives have a fitted effect of over 15% in size
# Method in brief: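 Following a 24 hr incubation with test chemicals at 37 C and 5% CO2, 1A2-DRE human hepatoma cells received One-Glo reagent; after 30 min at room temperature, luciferase output reflected CYP1A2 induction via AhR.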
# [11] = biological target: Peroxisome proliferator-activated receptor alpha (Homo sapiens) (UniProt Q07869); assay: qHTS assay for small molecule agonists of the peroxisome proliferator-activated receptor alpha (PPARalpha) signaling pathway (AID 651778); settings: PathHunter PPARalpha complementation, chemiluminescence, 6 h; max response: stronger effect = higher value; also: % of control where 0% means no effect
# Sequence of Peroxisome proliferator-activated receptor alpha (Homo sapiens) (Q07869 whole entry, looked up, the tested form may be a part): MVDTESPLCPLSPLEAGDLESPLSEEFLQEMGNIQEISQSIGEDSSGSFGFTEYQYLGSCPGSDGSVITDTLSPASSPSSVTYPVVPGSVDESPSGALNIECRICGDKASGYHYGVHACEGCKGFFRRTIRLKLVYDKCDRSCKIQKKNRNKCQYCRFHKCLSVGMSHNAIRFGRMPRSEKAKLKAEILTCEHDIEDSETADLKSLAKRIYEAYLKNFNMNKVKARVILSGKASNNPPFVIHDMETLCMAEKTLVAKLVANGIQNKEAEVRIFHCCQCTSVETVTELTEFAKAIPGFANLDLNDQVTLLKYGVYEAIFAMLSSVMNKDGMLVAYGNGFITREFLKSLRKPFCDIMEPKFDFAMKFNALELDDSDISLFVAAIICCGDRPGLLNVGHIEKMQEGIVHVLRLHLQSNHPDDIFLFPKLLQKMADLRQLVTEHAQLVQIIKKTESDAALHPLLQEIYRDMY
# Method in brief: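 Enzyme-fragment complementation assay in which ligand-bound PPARalpha translocates and forms an active enzyme that generates chemiluminescence. Cells were plated overnight, exposed to compound for 6 hr at 37 C, and then given detection reagent for 60 min at room temperature.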
# [12] = qHTS assay for small molecule agonists of the antioxidant response element (ARE) signaling pathway measured by Nrf2-dependant transcriptional activity (AID 720636; active = well fitted curve in the direction sought with a large enough effect in the repeat runs; an effect the other way counts as inactive or inconclusive;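 also: HepG2 cells with an ARE-driven luciferase reporter; % of control where 0% means no effect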); settings: ARE-luc HepG2, Nrf2 luciferase reporter, 16 h; series mostly up to 92.4 µM
# Method in brief: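 ONE-Glo luminescence, read 30 min after reagent addition at room temperature, reflected ARE reporter activity in HepG2 cells that had been incubated with compound for 16 hr at 37 C in 1% dialyzed FBS.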
# [13] = qHTS assay for small molecule agonists of the antioxidant response element (ARE) signaling pathway measured by Nrf2-dependant transcriptional activity - cell viability counter screen (AID 720653; active = well fitted curve in the direction sought with a large enough effect in the repeat runs; an effect the other way counts as inactive or inconclusive; also: % is scaled to controls: 0 for no effect and ±100 for the full control effect); settings: ARE-bla HepG2 viability, CellTiter-Glo ATP luminescence, 16 h; max response: stronger effect = lower value
# Method in brief: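 ARE-bla HepG2 cells treated with compounds for 16 h at 37C; this counter screen measures viability as intracellular ATP by CellTiter-Glo luminescence after 30 min at room temperature.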
# [14] = qHTS assay for cell viability of HEK293 cells (AID 743288); settings: ATP luminescence (CellTiter-Glo), 18 h; max response: stronger effect = lower value; also: % is scaled to controls: 0 for no effect and ±100 for the full control effect; nearly all actives have a fitted effect of over 50% in size
# Method in brief: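 Viable-cell counts were inferred from luciferase-based ATP content in HEK293 cells seeded at 2,000/well, pre-incubated ≥5 h, then dosed with DMSO-solubilised compounds for 18 h at 37 C.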
# [15] = qHTS assay for cell viability of the p53RE-bla HCT-116 cell line (AID 743292); settings: p53RE-bla HCT-116 viability, ATP luminescence, 16 h; series mostly up to 95 µM; also: nearly all actives have a fitted effect of over 55% in size; also: potency is read from the fitted curve at half-maximal effect
# Method in brief: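 After plating at 4,000 cells per well and a 5 h rest at 37 C, HCT-116 cells carrying p53RE-bla received test chemicals in DMSO. Sixteen hours later at 37 C, CellTiter-Glo was added and luminescence recorded following 30 min at room temperature.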
# [16] = biological target: Nuclear receptor subfamily 1 group I member 2 (Rattus norvegicus) (UniProt Q9R1A7); assay: qHTS assay for small molecule activators of the rat pregnane X receptor (rPXR) signaling pathway (AID 651751; call rule not given here; also: 0% is about no effect); settings: rPXR reporter cells, luciferase (One-Glo), 24 h
# Sequence of Nuclear receptor subfamily 1 group I member 2 (Rattus norvegicus) (Q9R1A7 whole entry, looked up): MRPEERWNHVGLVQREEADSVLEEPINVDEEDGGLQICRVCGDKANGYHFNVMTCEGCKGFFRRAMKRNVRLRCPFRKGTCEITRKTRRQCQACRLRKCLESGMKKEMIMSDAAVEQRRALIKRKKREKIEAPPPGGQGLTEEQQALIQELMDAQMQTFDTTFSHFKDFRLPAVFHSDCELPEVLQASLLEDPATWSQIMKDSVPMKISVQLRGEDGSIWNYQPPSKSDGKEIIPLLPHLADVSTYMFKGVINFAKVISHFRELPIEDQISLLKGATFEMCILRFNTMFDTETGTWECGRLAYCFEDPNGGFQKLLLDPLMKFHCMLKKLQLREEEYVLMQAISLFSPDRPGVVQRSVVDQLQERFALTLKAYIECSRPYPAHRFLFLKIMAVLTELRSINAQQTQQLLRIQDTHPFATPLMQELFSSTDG
# [17] = qHTS assay for small molecule activators of the human pregnane X receptor (PXR) signaling pathway (AID 720659; call rule not given here; also: 0% is about no effect); settings: DPX-2 HepG2 CYP3A4-luciferase, 24 h; series mostly up to 92.3 µM
# [18] = biological target: Glucocorticoid receptor (Homo sapiens) (UniProt P04150); assay: qHTS assay for small molecule agonists of glucocorticoid receptor signaling (AID 588532; active = well fitted curve in the direction sought with a large enough effect in the signal ratio, with a control signal flat; the % refers to the signal ratio;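 also: 100% = dexamethasone at 0.1 µM and 0% = DMSO only wells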); settings: HeLa MMTV-bla, beta-lactamase ratio, agonist, 18 h; stronger effect = higher value; percent of dexamethasone control, DMSO zero
# Sequence of Glucocorticoid receptor (Homo sapiens) (P04150 whole entry, looked up): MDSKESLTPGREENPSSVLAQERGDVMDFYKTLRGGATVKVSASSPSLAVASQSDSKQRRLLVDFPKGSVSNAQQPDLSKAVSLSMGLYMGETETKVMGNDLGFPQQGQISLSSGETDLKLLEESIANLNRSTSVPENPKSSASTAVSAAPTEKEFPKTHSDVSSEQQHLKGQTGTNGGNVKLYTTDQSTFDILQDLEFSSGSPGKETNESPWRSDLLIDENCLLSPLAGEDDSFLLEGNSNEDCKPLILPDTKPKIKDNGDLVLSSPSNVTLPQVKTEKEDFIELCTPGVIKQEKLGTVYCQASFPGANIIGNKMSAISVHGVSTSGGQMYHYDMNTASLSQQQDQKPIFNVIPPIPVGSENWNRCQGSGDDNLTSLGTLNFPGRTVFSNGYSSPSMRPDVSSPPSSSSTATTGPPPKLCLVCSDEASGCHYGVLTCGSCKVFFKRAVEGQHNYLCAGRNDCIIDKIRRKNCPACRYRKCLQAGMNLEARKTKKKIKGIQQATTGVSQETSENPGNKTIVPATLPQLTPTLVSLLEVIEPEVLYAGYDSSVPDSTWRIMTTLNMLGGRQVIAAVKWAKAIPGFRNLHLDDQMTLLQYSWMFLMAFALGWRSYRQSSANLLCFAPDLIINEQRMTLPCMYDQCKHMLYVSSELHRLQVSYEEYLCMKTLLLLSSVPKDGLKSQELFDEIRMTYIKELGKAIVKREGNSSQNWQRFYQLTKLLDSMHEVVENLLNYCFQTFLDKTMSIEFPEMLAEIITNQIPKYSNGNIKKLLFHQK
# Method in brief: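 Cells were plated and rested 3-5 h at 37 C, compounds were added in titration and incubated 18 h, then CCF4 substrate was loaded for 2 h at RT before reading blue/green fluorescence. EC50 came from Hill-equation fitting.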
# [19] = biological target: Glucocorticoid receptor (Homo sapiens) (UniProt P04150); assay: qHTS assay for small molecule antagonists of glucocorticoid receptor signaling (AID 588533; active = well fitted inhibition curve with a large enough effect in the signal ratio, with a control signal flat, not every such curve was filed as active; the % refers to the signal ratio; also: % is scaled to controls: 0 for no effect and ±100 for the full control effect); settings: HeLa MMTV-bla, GRE beta-lactamase ratio, antagonist mode, 18 h; series mostly up to 76.8 µM
# Method in brief: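 Antagonist-mode qHTS: compound titrations added to GRE-bla HeLa cells, then dexamethasone 2 nM final; 18 h, 37 C. CCF4 FRET fluorescence normalized to dexamethasone and DMSO; IC50 from Hill fit.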
Compound,max response [1],Potency [2],outcome [3],max response [4],Potency [5],Potency [6],max response [7],max response [8],Potency [9],activation [10],max response [11],Potency [12],max response [13],max response [14],Potency [15],max response [16],outcome [17],activation [18],Potency [19]
O=c1oc(=O)c2cc3c(=O)oc(=O)c3cc12,11%,inactive,inactive,-7.31%,inactive,inactive,2.24%,-12.6% (inactive),inactive,0.0535% (inactive),-1.48% (inactive),inactive,-10.8% (inactive),-11.4% (inactive),inactive,-1.16% (inactive),inactive,,
CCNc1nc(N)nc(Cl)n1,34.2%,inactive,inactive,-5.45% and -6.57%,inactive,,-17.5% and -16.5%,7.29% (inactive) and -4.52% (inactive),inactive,,-2.09% (inactive) and -1.78% (inactive),inactive,-7.89% (inactive) and -3.73% (inactive),,inactive,-3.95% (inactive) and -0.52% (inactive),,,
CC/C(=C(\c1ccc(O)cc1)c1ccc(OCCN(C)C)cc1)c1ccccc1,,,,,,,,,,-12.4% (inactive),,,,,39.8 µM (active),,,-2.75% (inactive),
CS(=O)(=O)c1ccc(Cl)cc1,15.6%,inactive,inactive,0.314%,inactive,inactive,-4.7%,-18.5% (inactive),inactive,0.81% (inactive),-0.188% (inactive),inactive,0.283% (inactive),-17.3% (inactive),inactive,3.76% (inactive),inactive,,inactive
S=C(S)NCCNC(=S)S,,,inactive,,,inactive,,,,0.998% (inactive),0.0068% (inactive),,-0.0675% (inactive),-6.97% (inactive),inactive,-0.407% (inactive),,,inactive

# Reference: PubChem BioAssay (NCATS)
